Inconclusive results are not listed. Entries that show only a call come without a potency. Calls of active or inactive are those of the source. Calls come from the whole dose curve; as a rule, active = well fitted inhibition curve with a large enough effect in the polarisation, with a control signal flat (not every such curve was filed as active); inconclusive = small, poorly fitted or top-dose-only effect, or effect the other way, or a change in a side signal; inactive = no such curve, though single readings can be large or run the other way; the % refers to the polarisation.
Assay: Confirmation of Inhibitors Targeting the Menin-MLL Interaction in MLL Related Leukemias: Competition With Texas Red Labeled MLL-derived Mutant Peptide
In short: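 FP competition using menin at 200 nM with Texas Red-labeled mutant MLL peptide (50 nM) plus fluorescein MLL-w.t. peptide (25 nM) in 50 mM Tris-HCl pH 7.5, 50 mM NaCl, 1 mM DTT, 0.05% BSA; compound added, 1 hr ambient; polarization read per label.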
Potency is the fitted concentration of half-maximal effect.

For `O=C(Cn1nc(-c2ccccc2)ccc1=O)N1CCCCC1`, which Potency is on record?
Its Potency is “inactive”.

For `O=C(COC(=O)c1ccc(NS(=O)(=O)c2cccs2)cc1)Nc1nc2c(F)c(F)c(F)cc2s1`, which Potency is on record?
The Potency was 14.2 µM (active).

With `COCCNC(=O)C(OC(=O)c1nsc(Cl)c1Cl)C(C)C` (stereo not drawn) as the compound, how does the Potency read?
The Potency was “inactive”.

Which Potency does the source give for `COc1ccccc1NS(=O)(=O)c1cc(N2Cc3ccccc3C2=N)ccc1N1CCOCC1` here?
The Potency was 50.1 µM (active).

Which Potency does the source give for `CCCC(c1nnnn1Cc1ccco1)N1CCN(C2CCCC2)CC1` (stereo not drawn) here?
Its Potency is 79.4 µM (active).

Which Potency does the source give for `CC(NC(=O)c1cnc2ccccc2n1)c1ccccc1` (stereo not drawn) here?
Its Potency is “inactive”.

With `CN(C)C(CNc1ncnc2sc3c(c12)CCCCC3)c1ccco1` (stereo not drawn) as the compound, how does the Potency read?
Its Potency is 141 µM (active).

With `O=C(Nc1nnc(-c2ccccc2SCc2ccccc2)s1)Nc1ccccc1F` as the compound, how does the Potency read?
The Potency was 22.4 µM (active).

With `NC(=O)c1ccc(NC(=O)c2cncn2-c2ccccc2)cc1` as the compound, how does the Potency read?
The Potency was “inactive”.

For `CCc1nn(C)c2c(=O)c(=O)c2n(C)[nH]1`, which Potency is on record?
Its Potency is “inactive”.

With `COc1ccc(NC(=O)NC2(C(=O)N3CCOCC3)CCCCC2)cc1` as the compound, how does the Potency read?
The Potency was “inactive”.

Which Potency does the source give for `CCOc1cc(CNCCc2ccc(S(N)(=O)=O)cc2)ccc1OCc1ccccc1` here?
Its Potency is 70.8 µM (active).

For `CCc1cc2c(N3CCN(c4nnc(CC)s4)CC3)ncnc2s1`, which Potency is on record?
Its Potency is 11.2 µM (active).

With `CCCCCC1CCC(C(=O)NCCN2CCOCC2)CC1` (stereo not drawn) as the compound, how does the Potency read?
Its Potency is “inactive”.

Which Potency does the source give for `COc1ccccc1C(=O)Nc1ccccc1SC(=O)c1ccccc1OC` here?
The Potency was “inactive”.

With `c1ccc2c(c1)nc(N1CCOCC1)c1c3ccccc3[nH]c21` as the compound, how does the Potency read?
Its Potency is “inactive”.

With `CCC(C)CCCCC(=O)NC(CCN)C(=O)NC(C(=O)NC(CCN)C(=O)NC1CCNC(=O)C(C(C)O)NC(=O)C(CCN)NC(=O)C(CCN)NC(=O)C(CC(C)C)NC(=O)C(Cc2ccccc2)NC(=O)C(CCN)NC1=O)C(C)O` (stereo not drawn) as the compound, how does the Potency read?
Its Potency is 7.08 µM (active).

With `COCC(=O)Nc1cccc2ccccc12` as the compound, how does the Potency read?
The Potency was “inactive”.

Which Potency does the source give for `O=S(=O)(Nc1cccc(-c2cn3cccnc3n2)c1)c1ccccc1` here?
Its Potency is “inactive”.

For `CCOc1ccc(NC(=O)c2cccc(OC(=S)N3CCC(C)CC3)c2)cc1`, which Potency is on record?
The Potency was “inactive”.

For `CCOC(=O)N1CCN(C(=O)c2oc3ccc(S(=O)(=O)N(CC)CC)cc3c2C)CC1`, which Potency is on record?
Its Potency is “inactive”.

For `CCCc1cc(=O)oc2c3c(c(Cl)cc12)OCN(CCCO)C3`, which Potency is on record?
The Potency was “inactive”.

For `CN(C)CCCOc1ccc2c(c1)Sc1ccccc1CC2=O`, which Potency is on record?
The Potency was 141 µM (active).

Which Potency does the source give for `CCn1ncc(C(=O)Nc2cc(C)on2)c1C` here?
The Potency was “inactive”.

Which Potency does the source give for `C[C@H](NC(=O)c1cc2c(cn1)[nH]c1ccccc12)C(=O)O` here?
Its Potency is 56.4 µM (active).

With `CCN(CC)Cc1cc2[nH]c3c4ccc(Cl)cc4ncc3c2cc1OC` as the compound, how does the Potency read?
The Potency was 56.4 µM (active).

For `COc1ccc(-c2cc(=O)c3c(O)cc(O)c(-c4cc(-c5cc(=O)c6c(O)cc(O)cc6o5)ccc4OC)c3o2)cc1`, which Potency is on record?
Its Potency is “inactive”.

With `O=C(NC1CCN(c2ncccn2)CC1)c1c(F)cccc1F` as the compound, how does the Potency read?
Its Potency is “inactive”.

With `O=C(Cn1c(=O)c2c3c(sc2n(Cc2ccccc2)c1=O)CCCC3)NCCO` as the compound, how does the Potency read?
The Potency was “inactive”.

Which Potency does the source give for `CC(c1cc2ccccc2s1)N(O)C(N)=O` (stereo not drawn) here?
Its Potency is “inactive”.

Which Potency does the source give for `CC(C)Cc1cc(C(=O)NCCCN2CCOCC2)no1` here?
Its Potency is “inactive”.

For `O=C(O)CCC(=O)Nc1ccc(SSc2ccc(NC(=O)CCC(=O)O)cc2)cc1`, which Potency is on record?
The Potency was “inactive”.

With `O=C1NC(=S)N/C1=C/c1ccc2ccccc2c1` as the compound, how does the Potency read?
Its Potency is “inactive”.
